This passage reports outcome and AC50 results from PubChem BioAssay (EPA / NIEHS).

Test [1] addresses Paired box protein Pax-6 (Homo sapiens) (UniProt P26367). Kind of test: ATG_Pax6_CIS: Attagene CIS-FACTORIAL HepG2 Assay for human Paired Box 6 (PAX6) (AID 2282956). Particulars: HepG2 CIS-FACTORIAL PAX6 reporter transcription, RNA readout; actives raise or lower the signal. In outline:
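Read-out is reporter transcript level, measured by RT-PCR with fluorescent primer extension and capillary electrophoresis after 24 h dosing of transfected HepG2 cells. Activity in either direction fitted relative to DMSO control.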

Test [2] can be described thus: ATG_PXRE_CIS: Attagene CIS-FACTORIAL HepG2 Assay for human Pregnane X Receptor Element (PXRE) (AID 2282957). Conditions: HepG2 Attagene CIS-FACTORIAL PXRE reporter, mRNA; actives raise or lower the signal. Summed up:
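Fluorescent capillary electrophoresis of amplified reporter cDNA gave the signal, collected 24 h after dosing HepG2 cells that held transfected cis-element reporter constructs.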

Test [3] is described as follows: ATG_PPRE_CIS: Attagene CIS-FACTORIAL HepG2 Assay for human Peroxisome Proliferator-activated Response Element (PPRE) (AID 2282958). Particulars: HepG2 PPRE cis-element reporter, Attagene transcription factor profiling; actives raise or lower the signal. Summed up: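 Transcript-level reporter induction in transfected HepG2 cells after 24 h chemical exposure, quantified by fluorescence from RT-PCR products separated by capillary electrophoresis.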

The nature of test [4]: ATG_RORE_CIS: Attagene CIS-FACTORIAL HepG2 Assay for human RAR-related Orphan Receptor Element (RORE) (AID 2282959). Particulars: HepG2 Attagene cis-factorial RORE reporter, mRNA; actives raise or lower the signal. Summed up:
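Multiplexed reporter assay measuring mRNA induction from a cis promoter element in transiently transfected HepG2 cells after 24 h treatment. Detection via RT-PCR and capillary electrophoresis fluorescence; DMSO serves as baseline.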

A short description of test [5]: ATG_Sox_CIS: Attagene CIS-FACTORIAL HepG2 Assay for human SRY-box transcription factor (SOX) (AID 2282960). Particulars: HepG2 Attagene cis-factorial SOX reporter, mRNA; actives raise or lower the signal. Summed up: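 Cells were transfected with reporter constructs under cis-regulatory promoters, then exposed to chemicals for 24 h. Reporter transcripts were quantified by fluorescence after RT-PCR and capillary electrophoresis; activity was fitted in both directions against DMSO.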

In test [6] the target is Transcription factor Sp1 (Homo sapiens) (UniProt P08047). Kind of test: ATG_Sp1_CIS: Attagene CIS-FACTORIAL HepG2 Assay for human Specificity Protein 1 (Sp1) (AID 2282961). Particulars: HepG2 Sp1 cis-reporter transcription, actives raise or lower the signal. In outline: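 Measures mRNA induction of an Sp1-linked reporter in HepG2 cells 24 h post-dosing. Multiplexed reporters read by RT-PCR and capillary electrophoresis; DMSO serves as negative control and baseline.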
Chain of Transcription factor Sp1 (Homo sapiens) (P08047 whole entry, looked up): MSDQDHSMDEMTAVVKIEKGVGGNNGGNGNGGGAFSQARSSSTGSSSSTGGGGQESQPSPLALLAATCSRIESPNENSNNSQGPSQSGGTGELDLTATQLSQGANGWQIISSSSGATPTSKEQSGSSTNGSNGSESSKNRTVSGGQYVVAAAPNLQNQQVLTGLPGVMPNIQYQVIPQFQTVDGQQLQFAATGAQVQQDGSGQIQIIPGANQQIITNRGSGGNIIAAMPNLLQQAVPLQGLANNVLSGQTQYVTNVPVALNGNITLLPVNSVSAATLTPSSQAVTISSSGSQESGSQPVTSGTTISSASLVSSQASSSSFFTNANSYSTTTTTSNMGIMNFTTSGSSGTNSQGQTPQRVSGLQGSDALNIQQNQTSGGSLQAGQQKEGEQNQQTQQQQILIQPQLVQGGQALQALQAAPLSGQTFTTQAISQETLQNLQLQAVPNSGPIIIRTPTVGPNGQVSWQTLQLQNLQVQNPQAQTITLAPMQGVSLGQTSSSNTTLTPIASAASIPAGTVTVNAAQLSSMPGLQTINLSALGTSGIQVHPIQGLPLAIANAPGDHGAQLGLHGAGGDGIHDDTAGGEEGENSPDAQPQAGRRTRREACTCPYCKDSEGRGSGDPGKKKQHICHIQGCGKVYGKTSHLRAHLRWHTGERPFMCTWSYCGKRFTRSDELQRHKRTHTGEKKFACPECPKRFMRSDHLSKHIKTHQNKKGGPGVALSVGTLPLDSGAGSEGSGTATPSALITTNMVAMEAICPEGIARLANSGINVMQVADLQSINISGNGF

The nature of test [7]: ATG_SREBP_CIS: Attagene CIS-FACTORIAL HepG2 Assay for human Sterol Regulatory Element Binding (SREBP) (AID 2282962). Particulars: HepG2 Attagene cis-factorial SREBP reporter, mRNA; actives raise or lower the signal. In outline: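 Endogenous SREBP activity read as cis-element-driven reporter transcript in transiently transfected HepG2, 24 h post-dosing; quantified via RT-PCR plus capillary electrophoresis of fluorescent fragments. Gain or loss of signal fitted relative to DMSO baseline.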

Test [8] concerns the target Signal transducer and activator of transcription 3 (Homo sapiens) (UniProt P40763). Kind of test: ATG_STAT3_CIS: Attagene CIS-FACTORIAL HepG2 Assay for human Signal Transducer and Activator of Transcription 3 (STAT3) (AID 2282963). Conditions: HepG2, Attagene cis-factorial STAT3 reporter transcription; actives raise or lower the signal. In outline: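 Readout: fluorescent reporter mRNA fragments resolved by capillary electrophoresis. Setup: HepG2 transfected with MRTUs reporting endogenous transcription-factor activity, dosed 24 h. Gain or loss of signal fitted bidirectionally against DMSO control.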

Test [9] can be described thus: ATG_TA_CIS: Attagene CIS-FACTORIAL HepG2 Assay for human TA Basal Promoter (AID 2282964). Particulars: HepG2 Attagene CIS-factorial TA basal promoter reporter; actives raise or lower the signal. In outline:
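Transfected HepG2, 24 h compound exposure; RNA → RT-PCR → FAM primer extension → HpaI cut → CE fluorescence. Gain/loss-of-signal fitted against DMSO negative control. Background-control readout.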

Test [10] can be described thus: ATG_TCF_b_cat_CIS: Attagene CIS-FACTORIAL HepG2 Assay for human T-Cell-Factor with beta-catenin (TCF/b-cat) (AID 2282965). Conditions: HepG2 TCF/beta-catenin cis-reporter transcription, actives raise or lower the signal. In outline: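 HepG2, transient MRTU transfection, cis-element-driven reporters (endogenous TFs). 24 h compound exposure. Readout: reporter mRNA by RT-PCR + 6-FAM primer extension, HpaI digest, capillary electrophoresis. Gain/loss fit vs DMSO baseline.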

Test [11] can be described thus: ATG_TAL_CIS: Attagene CIS-FACTORIAL HepG2 Assay for human TAL Basal Promoter (AID 2282966).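 Further: background control endpoint measuring basal TAL promoter reporter mRNA not a specific factor.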 Conditions: HepG2 Attagene cis-factorial TAL promoter reporter; actives raise or lower the signal. Summed up:
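Transiently transfected HepG2 (cis-regulated reporter units), 24 h treatment, mRNA read by fluorescent CE after RT-PCR; bidirectional fit, DMSO baseline.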

The nature of test [12]: ATG_TGFb_CIS: Attagene CIS-FACTORIAL HepG2 Assay for human Transforming Growth Factor (TGF) (AID 2282967). Particulars: HepG2 Attagene CIS TGFb reporter, mRNA transcription; actives raise or lower the signal. Summed up: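 Readout: fluorescently labeled reporter cDNA fragments resolved by capillary electrophoresis after RT-PCR. Transfected HepG2 cells dosed for 24 h; endogenous TF activity at TGFB1-linked cis element; gain or loss fitted relative to DMSO.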

Test [13] is described as follows: ATG_VDRE_CIS: Attagene CIS-FACTORIAL HepG2 Assay for human Vitamin D Receptor Element (VDRE) (AID 2282968). Particulars: HepG2 VDRE cis-reporter transcription, actives raise or lower the signal. Summed up:
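Transient MRTU transfection of HepG2, 24 h compound exposure. Readout: reporter transcripts via RT-PCR and capillary electrophoresis, fluorescence. Bidirectional fit vs DMSO.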

The target in test [14] is Nuclear receptor subfamily 1 group I member 3 (Homo sapiens) (UniProt Q14994). Kind of test: ATG_CAR_TRANS: Attagene TRANS-FACTORIAL HepG2 Assay for human Constitutive Androstane Receptor (CAR) (AID 2282969; active means hit-call score of the fitted dose curve at least 0.9, where 1 is the maximum;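 further: activators raise reporter mRNA above DMSO so AC50 marks induction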). Particulars: HepG2 Attagene TRANS-FACTORIAL CAR reporter. In outline:
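Transiently transfected HepG2, multiplex TRANS reporters (CAR-Gal4 chimera driving GAL4-UAS reporter). 24 h dosing. Readout: reporter transcript by RT-PCR + capillary electrophoresis, fluorescence intensity; positive direction vs DMSO.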

Test [15] concerns the target X-box-binding protein 1 (Homo sapiens) (UniProt P17861). Kind of test: ATG_Xbp1_CIS: Attagene CIS-FACTORIAL HepG2 Assay for human X-box Binding Protein 1 (XBP1) (AID 2282972). Particulars: HepG2 XBP1 cis-element reporter, Attagene multiplex; actives raise or lower the signal. Summed up: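 Reporter transcripts were quantified by RT-PCR with fluorescent primer extension and capillary electrophoresis after 24 h chemical exposure. Cells: transiently transfected HepG2 carrying cis-regulated reporter constructs; data fitted bidirectionally relative to DMSO.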

The nature of test [16]: ATG_GAL4_TRANS: Attagene TRANS-FACTORIAL HepG2 Assay for GAL4 (Internal Marker) (AID 2282976; active means hit-call score of the fitted dose curve at least 0.9, where 1 is the maximum). Particulars: HepG2 Attagene TRANS GAL4 internal marker reporter. In outline: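 HepG2 cells transiently transfected with multiplexed GAL4-UAS reporter constructs were dosed for 24 h. Reporter mRNA was measured by RT-PCR, 6-FAM primer extension, HpaI digestion and capillary electrophoresis, and gain of signal was fitted relative to DMSO.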

The target of test [17] is Estrogen receptor (Homo sapiens) (UniProt P03372). As to the kind of experiment: ATG_ERa_TRANS: Attagene TRANS-FACTORIAL HepG2 Assay for human Estrogen Receptor alpha (ERa) (AID 2282970; active means hit-call score of the fitted dose curve at least 0.9, where 1 is the maximum). Particulars: HepG2 Attagene TRANS ERa GAL4 reporter, mRNA. In outline: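 One of 30 multiplexed endpoints from a HepG2 TRANS system, this one reports ERa-Gal4-driven reporter mRNA. Transcripts were quantified 24 hours post-dosing by fluorescent RT-PCR and capillary electrophoresis, with activity scored as induction over DMSO.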
Chain of Estrogen receptor (Homo sapiens) (P03372 whole entry, looked up, the tested form may be a part): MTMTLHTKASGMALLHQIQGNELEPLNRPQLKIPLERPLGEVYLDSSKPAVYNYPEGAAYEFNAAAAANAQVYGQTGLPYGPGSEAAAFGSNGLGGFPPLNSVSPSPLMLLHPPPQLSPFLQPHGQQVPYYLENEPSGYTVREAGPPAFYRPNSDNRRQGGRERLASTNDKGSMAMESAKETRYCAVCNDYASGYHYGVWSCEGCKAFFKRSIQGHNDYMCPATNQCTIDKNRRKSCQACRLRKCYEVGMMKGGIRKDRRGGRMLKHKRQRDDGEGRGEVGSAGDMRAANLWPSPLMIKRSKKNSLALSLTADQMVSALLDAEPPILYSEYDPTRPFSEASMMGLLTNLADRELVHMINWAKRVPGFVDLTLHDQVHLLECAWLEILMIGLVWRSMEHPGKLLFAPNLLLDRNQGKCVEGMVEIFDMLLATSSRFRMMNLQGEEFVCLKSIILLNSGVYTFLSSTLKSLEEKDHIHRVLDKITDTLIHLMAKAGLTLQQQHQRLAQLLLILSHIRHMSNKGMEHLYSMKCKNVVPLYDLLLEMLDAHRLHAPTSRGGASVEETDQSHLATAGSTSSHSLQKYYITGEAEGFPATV

Test [18] in a line: ATG_M_19_TRANS: Attagene TRANS-FACTORIAL HepG2 Assay for M19 Transcription Factor (Internal Marker) (AID 2282974; active means hit-call score of the fitted dose curve at least 0.9, where 1 is the maximum). Particulars: HepG2 Attagene TRANS-FACTORIAL M19 internal marker reporter. In outline:
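After transfection of HepG2 with GAL4-UAS-driven reporter constructs, cells are dosed for 24 h. Total RNA is reverse-transcribed, reporter sequences PCR-amplified and labelled, then HpaI-digested and sized by capillary electrophoresis.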

Records with an inconclusive call do not appear. Calls of active or inactive are those of the source. How the source made its calls, unless noted: active means hit-call score of the fitted dose curve at least 0.9, where 1 is the maximum; inactive means score below 0.9.

Chain of X-box-binding protein 1 (Homo sapiens) (P17861 whole entry, looked up): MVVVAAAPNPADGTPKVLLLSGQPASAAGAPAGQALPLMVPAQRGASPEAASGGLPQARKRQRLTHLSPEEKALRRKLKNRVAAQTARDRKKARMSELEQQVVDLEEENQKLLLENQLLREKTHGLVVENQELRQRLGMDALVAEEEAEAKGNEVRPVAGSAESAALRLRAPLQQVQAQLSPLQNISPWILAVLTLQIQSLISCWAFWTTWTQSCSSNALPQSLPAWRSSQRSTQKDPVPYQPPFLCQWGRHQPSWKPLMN
Chain of Signal transducer and activator of transcription 3 (Homo sapiens) (P40763 whole entry, looked up, the tested form may be a part): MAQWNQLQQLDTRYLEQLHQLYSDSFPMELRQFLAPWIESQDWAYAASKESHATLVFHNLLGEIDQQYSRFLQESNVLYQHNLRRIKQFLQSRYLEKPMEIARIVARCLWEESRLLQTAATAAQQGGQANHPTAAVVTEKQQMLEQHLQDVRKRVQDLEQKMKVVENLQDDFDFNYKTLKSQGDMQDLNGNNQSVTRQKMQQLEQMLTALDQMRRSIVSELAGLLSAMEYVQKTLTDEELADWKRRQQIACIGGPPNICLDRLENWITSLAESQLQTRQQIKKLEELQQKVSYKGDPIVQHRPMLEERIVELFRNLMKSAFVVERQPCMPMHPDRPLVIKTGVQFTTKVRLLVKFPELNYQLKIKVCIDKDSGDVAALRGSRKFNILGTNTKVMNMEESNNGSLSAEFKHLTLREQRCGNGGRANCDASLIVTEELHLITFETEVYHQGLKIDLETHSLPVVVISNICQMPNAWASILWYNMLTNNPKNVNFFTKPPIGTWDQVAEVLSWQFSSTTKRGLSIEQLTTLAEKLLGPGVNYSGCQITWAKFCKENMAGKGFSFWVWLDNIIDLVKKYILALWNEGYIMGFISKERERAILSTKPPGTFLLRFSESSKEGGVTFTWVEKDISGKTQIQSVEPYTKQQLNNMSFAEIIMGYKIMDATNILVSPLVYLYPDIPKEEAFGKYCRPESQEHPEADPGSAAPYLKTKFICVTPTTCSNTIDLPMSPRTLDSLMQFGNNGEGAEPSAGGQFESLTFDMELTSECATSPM
Chain of Paired box protein Pax-6 (Homo sapiens) (P26367 whole entry, looked up): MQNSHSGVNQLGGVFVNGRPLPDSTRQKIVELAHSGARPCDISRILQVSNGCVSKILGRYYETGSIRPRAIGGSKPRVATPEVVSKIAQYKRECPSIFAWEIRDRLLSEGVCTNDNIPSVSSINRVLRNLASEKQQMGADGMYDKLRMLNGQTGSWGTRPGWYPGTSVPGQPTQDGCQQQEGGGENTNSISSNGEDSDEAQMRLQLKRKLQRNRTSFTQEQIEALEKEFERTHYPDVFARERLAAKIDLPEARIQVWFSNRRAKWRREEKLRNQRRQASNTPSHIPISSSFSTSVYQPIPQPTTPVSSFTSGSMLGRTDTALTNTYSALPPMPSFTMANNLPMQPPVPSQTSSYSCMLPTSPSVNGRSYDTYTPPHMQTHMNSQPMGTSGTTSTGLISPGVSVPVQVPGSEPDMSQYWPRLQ
Chain of Nuclear receptor subfamily 1 group I member 3 (Homo sapiens) (Q14994 whole entry, looked up, the tested form may be a part): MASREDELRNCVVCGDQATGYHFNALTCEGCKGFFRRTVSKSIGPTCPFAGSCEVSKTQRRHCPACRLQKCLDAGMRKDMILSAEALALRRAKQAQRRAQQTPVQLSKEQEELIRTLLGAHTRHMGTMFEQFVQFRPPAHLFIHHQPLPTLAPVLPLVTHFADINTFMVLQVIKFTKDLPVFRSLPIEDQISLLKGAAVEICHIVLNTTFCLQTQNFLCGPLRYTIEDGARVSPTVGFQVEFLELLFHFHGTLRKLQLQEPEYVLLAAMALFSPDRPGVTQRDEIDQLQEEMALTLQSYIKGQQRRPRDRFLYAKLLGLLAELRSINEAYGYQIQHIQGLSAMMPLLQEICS

For the molecule `CC1CCC(C(C)(C)O)CC1` (centres undefined), the call in [1], in test [2], in [3], in test [4], in test [5] and in test [6] was inactive. For the same molecule, the call in test [7], in [8], in [9], in [10], in test [11] and in test [12] was inactive. Also, the outcome in test [13], in test [14], in test [15] and in test [16] was inactive.

`C[C@H]1C[C@H]2[C@@H]3CCC4=CC(=O)C=C[C@]4(C)[C@@]3(F)[C@@H](O)C[C@]2(C)[C@@]1(O)C(=O)COP(=O)(O)O`: the outcome in test [1], in [2], in test [3], in test [4], in test [5] and in [6] was inactive. In addition, the outcome in test [7], in test [8], in test [9], in [10], in test [11] and in test [12] was inactive. Further, the molecule was classed as inactive in [13], in test [17] and in test [15].

In the case of `NC(=O)NC1NC(=O)NC1=O` (centres undefined), the molecule was classed as inactive in [1], in test [2], in test [3], in test [4], in [5] and in test [6]. For the same molecule, the molecule was called inactive in [7], in test [8], in test [9], in [10], in test [11] and in [12]. Moreover, the result in [13], in test [14], in [15] and in test [16] was inactive.

Consider `CC1=CCC(O)(C(C)C)CC1` (centres undefined), for which the molecule was called inactive in test [1], in [3], in test [4], in [5], in test [6] and in test [7]. The molecule was called inactive in [8], in test [9], in [10], in test [11], in test [12] and in test [13]. In addition, the molecule was called inactive in test [14], in test [17], in [18] and in [16]. In addition, in [2], the AC50 is 39.1 µM (active).

In general, AC50 refers to the midpoint of the concentration-response curve, whichever way the signal moves.
